Data from PubChem BioAssay AID1159580 (chemical genetic matrix, 2015).
The whole screen tested about 5,500 compounds, of which about 2,000 (36%) were called active. Inconclusive results (about 18%) are left out. No stated cut-off is given here; in the data, active means normalized growth mostly below about 0.91 (no sharp cut-off); inconclusive means no clear call, values can overlap the other calls; inactive means mostly above about 0.92. The list shows a part of the results.

Test: chemical genetic growth profiling, strain panel (AID 1159580);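 further: tested at 20 µM; growth read once vehicle control cultures reached saturation at 30 °C; 1 = growth at the plate median or of vehicle wells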
Conditions: growth OD

Measured: normalized growth

N#C/C(=C\c1ccc(O)cc1)C(=O)O
inactive: S. cerevisiae deletion strains, locus YJR075W, strain HOC1, stronger effect = lower value 0.979 | S. cerevisiae deletion strains, locus YKL009W, strain mrt4, stronger effect = lower value 0.963 | S. cerevisiae deletion strains, locus YKL068W, stronger effect = lower value 0.999 | S. cerevisiae deletion strains, locus YKL085W, strain MDH1 (second series), stronger effect = lower value 0.973 | S. cerevisiae deletion strains, locus YKL085W, strain MDH1, stronger effect = lower value 0.973 | S. cerevisiae deletion strains, locus YKL160W, strain elf1, stronger effect = lower value 0.988 | S. cerevisiae deletion strains, locus YKL190W, strain CNB1, stronger effect = lower value 0.992 | S. cerevisiae deletion strains, locus YKR001C, strain vps1, stronger effect = lower value 1.01 | S. cerevisiae deletion strains, locus YKR026C, strain gcn3, stronger effect = lower value 0.97 | S. cerevisiae deletion strains, locus YKR091W, strain srl3, stronger effect = lower value 0.994 | S. cerevisiae deletion strains, locus YLL001W, strain dnm1, stronger effect = lower value 0.994 | S. cerevisiae deletion strains, locus YLL026W, stronger effect = lower value 1.01 | S. cerevisiae deletion strains, locus YLL041C, strain sdh2, stronger effect = lower value 0.995 | S. cerevisiae deletion strains, locus YLR027C, strain aat2, stronger effect = lower value 1.01 | S. cerevisiae deletion strains, locus YLR039C, strain RIC1, stronger effect = lower value 0.981 | S. cerevisiae deletion strains, locus YLR058C, strain SHM2, stronger effect = lower value 0.979 | S. cerevisiae deletion strains, locus YLR102C, strain apc9, stronger effect = lower value 0.988 | S. cerevisiae deletion strains, locus YLR113W, strain HOG1, stronger effect = lower value 1.01 | S. cerevisiae deletion strains, locus YLR221C, strain rsa3, stronger effect = lower value 0.984 | S. cerevisiae deletion strains, locus YLR258W, strain gsy2, stronger effect = lower value 1 | S. cerevisiae deletion strains, locus YLR262C, strain YPT6 (second series), stronger effect = lower value 0.993 | S. cerevisiae deletion strains, locus YLR262C, strain YPT6, stronger effect = lower value 0.97 | S. cerevisiae deletion strains, locus YLR268W, strain sec22, stronger effect = lower value 0.985 | S. cerevisiae deletion strains, locus YLR320W, strain mms22, stronger effect = lower value 1.03 | S. cerevisiae deletion strains, locus YLR330W, strain CHS5, stronger effect = lower value 0.992 | S. cerevisiae deletion strains, locus YLR342W, strain FKS1 (second series), stronger effect = lower value 1.07 | S. cerevisiae deletion strains, locus YLR342W, strain FKS1, stronger effect = lower value 1.01 | S. cerevisiae deletion strains, locus YLR357W, strain rsc2, stronger effect = lower value 0.989 | S. cerevisiae deletion strains, locus YLR370C, strain arc18, stronger effect = lower value 0.995 | S. cerevisiae deletion strains, locus YLR371W, strain rom2, stronger effect = lower value 1.01 | S. cerevisiae deletion strains, locus YLR384C, strain iki3, stronger effect = lower value 1 | S. cerevisiae deletion strains, locus YLR418C, strain cdc73, stronger effect = lower value 0.953 | S. cerevisiae deletion strains, locus YML016C, strain PPZ1, stronger effect = lower value 0.992 | S. cerevisiae deletion strains, locus YML032C, strain rad52, stronger effect = lower value 1.03 | S. cerevisiae deletion strains, locus YML120C, strain ndi1, stronger effect = lower value 0.994 | S. cerevisiae deletion strains, locus YML124C, strain tub3, stronger effect = lower value 0.999 | S. cerevisiae deletion strains, locus YMR058W, strain fet3, stronger effect = lower value 0.988 | S. cerevisiae deletion strains, locus YMR078C, strain ctf18, stronger effect = lower value 0.998 | S. cerevisiae deletion strains, locus YMR125W, strain sto1, stronger effect = lower value 0.96 | S. cerevisiae deletion strains, locus YMR129W, stronger effect = lower value 0.982 | S. cerevisiae deletion strains, locus YMR205C, strain PFK2, stronger effect = lower value 1.04 | S. cerevisiae deletion strains, locus YMR223W, strain ubp8, stronger effect = lower value 1.04 | S. cerevisiae deletion strains, locus YMR231W, strain pep5, stronger effect = lower value 1.01 | S. cerevisiae deletion strains, locus YMR263W, strain SAP30, stronger effect = lower value 0.962 | S. cerevisiae deletion strains, locus YMR307W, strain GAS1, stronger effect = lower value 1.12 | S. cerevisiae deletion strains, locus YNL067W, strain RPL9B, stronger effect = lower value 0.974 | S. cerevisiae deletion strains, locus YNL071W, strain lat1, stronger effect = lower value 0.998 | S. cerevisiae deletion strains, locus YNL128W, strain TEP1, stronger effect = lower value 0.927 | S. cerevisiae deletion strains, locus YNL153C, strain GIM3, stronger effect = lower value 0.953 | S. cerevisiae deletion strains, locus YNL183C, strain NPR1, stronger effect = lower value 0.993 | S. cerevisiae deletion strains, locus YNL209W, strain ssb2, stronger effect = lower value 0.997 | S. cerevisiae deletion strains, locus YNL233W, strain BNI4, stronger effect = lower value 0.997 | S. cerevisiae deletion strains, locus YNL248C, strain rpa49, stronger effect = lower value 0.963 | S. cerevisiae deletion strains, locus YNL250W, strain rad50, stronger effect = lower value 0.968 | S. cerevisiae deletion strains, locus YNL271C, strain bni1, stronger effect = lower value 1.01 | S. cerevisiae deletion strains, locus YNL298W, strain CLA4, stronger effect = lower value 1 | S. cerevisiae deletion strains, locus YNL307C, strain MCK1, stronger effect = lower value 1.03 | S. cerevisiae deletion strains, locus YNL322C, strain KRE1 (second series), stronger effect = lower value 0.996 | S. cerevisiae deletion strains, locus YNL322C, strain KRE1, stronger effect = lower value 0.977 | S. cerevisiae deletion strains, locus YNR049C, strain mso1, stronger effect = lower value 0.996 | S. cerevisiae deletion strains, locus YNR052C, strain pop2, stronger effect = lower value 1 | S. cerevisiae deletion strains, locus YOL006C, strain TOP1, stronger effect = lower value 0.912 | S. cerevisiae deletion strains, locus YOL012C, strain htz1 1.16 | S. cerevisiae deletion strains, locus YOL147C, strain pex11, stronger effect = lower value 0.998 | S. cerevisiae deletion strains, locus YOR001W, strain rrp6, stronger effect = lower value 0.982 | S. cerevisiae deletion strains, locus YOR061W, strain CKA2, stronger effect = lower value 0.954 | S. cerevisiae deletion strains, locus YOR069W, strain VPS5, stronger effect = lower value 0.992 | S. cerevisiae deletion strains, locus YOR070C, strain gyp1, stronger effect = lower value 1 | S. cerevisiae deletion strains, locus YOR080W, strain dia2, stronger effect = lower value 0.996 | S. cerevisiae deletion strains, locus YOR083W, strain WHI5, stronger effect = lower value 0.978 | S. cerevisiae deletion strains, locus YOR106W, strain vam3, stronger effect = lower value 0.997 | S. cerevisiae deletion strains, locus YOR136W, strain idh2, stronger effect = lower value 1 | S. cerevisiae deletion strains, locus YOR144C, strain elg1, stronger effect = lower value 0.993 | S. cerevisiae deletion strains, locus YOR184W, strain ser1, stronger effect = lower value 1.08 | S. cerevisiae deletion strains, locus YOR231W, strain MKK1, stronger effect = lower value 1.04 | S. cerevisiae deletion strains, locus YOR265W, strain rbl2, stronger effect = lower value 1 | S. cerevisiae deletion strains, locus YOR270C, strain vph1, stronger effect = lower value 0.989 | S. cerevisiae deletion strains, locus YOR290C, strain snf2, stronger effect = lower value 0.958 | S. cerevisiae deletion strains, locus YOR316C, strain cot1, stronger effect = lower value 0.985 | S. cerevisiae deletion strains, locus YPL051W, strain arl3, stronger effect = lower value 0.988 | S. cerevisiae deletion strains, locus YPL055C, strain LGE1, stronger effect = lower value 0.908 | S. cerevisiae deletion strains, locus YPL078C, strain atp4, stronger effect = lower value 0.971 | S. cerevisiae deletion strains, locus YPL106C, strain sse1, stronger effect = lower value 1 | S. cerevisiae deletion strains, locus YPL240C, strain hsp82, stronger effect = lower value 0.986 | S. cerevisiae deletion strains, locus YPL241C, strain CIN2, stronger effect = lower value 0.985 | S. cerevisiae deletion strains, locus YPL256C, strain CLN2, stronger effect = lower value 1.09 | S. cerevisiae deletion strains, locus YPR119W, strain clb2, stronger effect = lower value 1 | S. cerevisiae deletion strains, locus YPR141C, strain kar3, stronger effect = lower value 0.977 | S. cerevisiae deletion strains, locus YPR163C, strain tif3, stronger effect = lower value 1.01 | S. cerevisiae deletion strains, locus YPR167C, strain met16, stronger effect = lower value 0.984 | S. cerevisiae deletion strains, strain wtn01, stronger effect = lower value 0.977 | S. cerevisiae strains, strain wild type, stronger effect = lower value 0.983
